# Hits are enriched below; roughly 10% of the tested compounds scored in any of these assays.
# SW480 rerep – inducers of DNA re-replication in SW480 colon cancer cells; SW480 DNA re-replication, Hoechst DNA content imaging, 48 h; Potency, µM (titrated, usually from 46.1 µM), usual class: activators; 340,000 tested, 1.8% active; AID 624297; further: nearly all actives have a fitted effect of over 55% in size
#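 Quantitative HTS format with DMSO vehicle controls; 48 hr drug incubation at 37 C, then 40 min Hoechst staining and scanning imager measurement at 405 nm excitation.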
# KB-3-1 cytotox – KB-3-1 parental cell cytotoxicity | KB-3-1 viability, CellTiter-Glo ATP luminescence, 72 h | Potency, µM (titrated, usually from 46.1 µM), usual class: cytotoxic | 400,000 tested, 1.4% active | AID 1347075; further: nearly all actives have a fitted effect of over 60% in size
#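 Luminescent ATP read-out (CellTiter-Glo) measures survival of drug-naive KB-3-1 cells after 72 h compound exposure at 37 °C. Titration series was screened from lowest to highest concentration, with DMSO vehicle plates as background controls.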
# VP16 counter – counter-screen for ROR gamma inhibitors: Gal4-VP16 reporter; Drosophila S2 Gal4-VP16 UAS-luciferase, luminescence, 20 h; AID 2546; 310,000 tested, 3.5% active; Potency, µM (series often up to 53.6 µM), hits mostly inhibitors;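 further: Gal4-VP16 expression switched on by copper sulfate through the metallothionein promoter; nearly all actives have a fitted effect of over 50% in size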
# RORg inh – inhibitors of mouse ROR gamma transcriptional activity | P51450 | Drosophila S2 Gal4-RORgamma UAS-luciferase reporter, 20 h | Potency, µM (top dose mostly 53.6 µM), actives largely listed as inhibitors | 310,000 tested, 5.4% active; further: nearly all actives have a fitted effect of over 60% in size
# Target sequence (P51450 whole entry, looked up, the tested form may be a part): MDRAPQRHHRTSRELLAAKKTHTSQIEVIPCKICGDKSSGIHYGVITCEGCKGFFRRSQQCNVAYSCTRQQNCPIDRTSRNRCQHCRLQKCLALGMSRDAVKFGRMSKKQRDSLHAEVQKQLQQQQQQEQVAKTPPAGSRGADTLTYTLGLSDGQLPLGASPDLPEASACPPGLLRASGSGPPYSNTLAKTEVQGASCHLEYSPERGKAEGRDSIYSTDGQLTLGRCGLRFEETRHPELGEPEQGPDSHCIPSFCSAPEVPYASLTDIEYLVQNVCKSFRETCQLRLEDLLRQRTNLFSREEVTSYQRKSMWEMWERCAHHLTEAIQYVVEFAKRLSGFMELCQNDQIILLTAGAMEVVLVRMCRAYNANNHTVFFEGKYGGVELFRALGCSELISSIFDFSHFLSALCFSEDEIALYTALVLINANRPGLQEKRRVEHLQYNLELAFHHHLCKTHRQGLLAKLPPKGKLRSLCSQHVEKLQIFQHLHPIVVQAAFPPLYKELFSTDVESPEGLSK
#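 ROR gamma transcriptional activity was tracked as Gal4-UAS luciferase output in stably transfected Drosophila Schneider cells, with compound added 1 hr before 700 uM copper sulfate induction and a 20 hr ambient-temperature incubation.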
# MCF10A rerep – DNA re-replication induction in MCF 10a cells; MCF 10A DNA re-replication, Hoechst nuclear intensity, 48 h; 350,000 tested, 2.9% active; AID 624296; Potency, µM (doses to about 46.1 µM), usual class: activators; further: nearly all actives have a fitted effect of over 50% in size
# KB-V1 MDR tox – kills drug-selected multidrug resistant KB-V1 cells; 400,000 tested, 3.4% active; Potency, µM (series often up to 46.1 µM), actives largely listed as cytotoxic; KB-V1 MDR cells viability, CellTiter-Glo, 72 h; further: nearly all actives have a fitted effect of over 60% in size
#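 Cells of the MDR subline KB-V1 are plated, dosed with compound at multiple concentrations, and incubated 72 h at 37 degrees C; CellTiter-Glo is then added and luminescence read after 10 min.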
# A number is an active result; - = inactive; ? = inconclusive; . = no result shown; [ ] = dose if it differs, or a comment. The call rests on the fitted dose curve; in most records, active means well fitted curve in the direction sought with a large enough effect; inconclusive means small, poorly fitted or top-dose-only effect, or another doubt; inactive means no such curve, though single readings can be large; an effect the other way counts as inactive or inconclusive.
SMILES,SW480 rerep,KB-3-1 cytotox,VP16 counter,RORg inh,MCF10A rerep,KB-V1 MDR tox
O=S(=O)(Nc1ccc(F)c(C(F)(F)F)c1)c1ccc(N2CCCCS2(=O)=O)cc1,.,-,.,.,.,-
COc1cc(/C=C2/C(=O)NN(c3ccc(C)c(Cl)c3)C2=O)cc([N+](=O)[O-])c1O,-,-,-,-,-,-
C[N+](C)(C)CCC(=O)N1C/C(=C/c2ccccc2)C(=O)/C(=C\c2ccccc2)C1,0.73µM,?,.,.,?,10µM
C=CCN1CC(c2nc3ccccc3n2Cc2ccccc2)CC1=O (configuration not stated),-,-,-,-,-,12µM
C[C@H]1CS(=O)(=O)CCN1/N=C\c1ccc([N+](=O)[O-])o1,-,.,-,-,-,.
C/C(=N\Nc1cccc2cccnc12)c1ccc[nH]1,-,?,-,3.55µM,-,-
CCCCNC(=O)[C@@H]1CC=C[C@@H]2CCN(CCCC)C(=O)[C@@H]21,.,-,.,.,.,-
O=[N+]([O-])c1cc(Cl)ccc1N1CCN(c2cccc(C(F)(F)F)c2)CC1,-,-,-,?,?,?
O=C(NC(=S)Nc1ccc2oc(=O)ccc2c1)c1cccc(Cl)c1,-,-,-,2.8µM,-,-
COc1ccccc1C1C2=C(CC(C)(C)CC2=O)N(CC(=O)O)C2=C1C(=O)CC(C)(C)C2,-,-,-,-,21µM,-
COc1ccc(Nc2nc(-c3sc(C)nc3C)cs2)cc1,1.46µM,5.8µM,-,-,?,1.64µM
CCc1nn(CCCC(=O)N2CCN(c3cccc(C)c3C)CC2)c(=O)c2cc3occc3n12,-,-,-,-,?,-
COc1ccc(-c2coc3ccc(OC4OC(COC(C)=O)C(OC(C)=O)C(OC(C)=O)C4OC(C)=O)c(OC(C)=O)c3c2=O)cc1 (configuration not stated),.,.,-,-,.,.
CCOC(=O)N1CCN(C(=O)c2ccc3c(=O)n(-c4cc(OC)ccc4OC)c(=S)[nH]c3c2)CC1,-,-,-,-,-,-
CN=C(NC#N)NCCSC[C@H]1N=CN=C1C,.,.,-,-,.,.
Nc1c(C(=O)N2CCCC2)sc2nc(-c3ccccc3)ccc12,18µM,-,-,-,18µM,-
COCC(=O)N1CCC2(CCCN(c3ccc(-c4ccccc4)cc3)C2)CC1,.,.,-,-,.,.
O=C(/C=C/c1cccc(Cl)c1)Nc1cccc([S+](=O)([O-])Nc2ccccc2F)c1,.,-,.,.,.,-
O=C(Nc1ccc(Cl)cc1)C1Cc2c(-c3ccccc3)ccnc2O1 (configuration not stated),.,-,.,.,.,-
CCOC(=O)N1CCN(Cc2cc(=O)oc3ccc(Cl)cc23)CC1,-,-,-,-,-,18.4µM
C=CCN(C)CC/C=C1\c2ccccc2CSc2ccccc21,-[9.22 µM],-,-,-,-,-
Cc1csc2ncnc(N3CCN(S(=O)(=O)c4cccc(C(F)(F)F)c4)CC3)c12,-,-,10µM,?,-,?
CC1CCN(CC(=O)N2CCN(c3ccccc3)CC2)CC1,-,-,-,-,-,-
O=S(=O)(Nc1cccc(CCc2ccccn2)c1)c1ccc2ccccc2c1,-,-,2.5µM,7.9µM,-,-
CCCOc1cccc(C2C(C(=O)c3cc4ccccc4o3)=C(O)C(=O)N2c2cc(C)on2)c1 (configuration not stated),-,?,?,?,5.8µM,-
SMILES,SW480 rerep,KB-3-1 cytotox,VP16 counter,RORg inh,MCF10A rerep,KB-V1 MDR tox
O=C(N/N=C/c1ccsc1)c1ccccn1,-,-,-,-,-,-
O=C(NCCc1ccccc1)c1ccc([N+](=O)[O-])cc1,-,-,?,7.9µM,-,-
CC(C)c1ccc(/C=C/C(=O)N2CCCCCC2)cc1,-,-,-,-,23µM,-
COCCN1C=C(C(=O)OC)C(c2ccc(Cl)cc2)C(C(=O)OC)=C1,9.2µM,-,-,-,16µM,-
O=C(O)c1ccc(N/N=C/c2ccc(-c3ccccc3Cl)o2)cc1,16.4µM,-,?,?,?,-
COc1ccccc1C(=O)Nc1ccc(S(=O)(=O)N2CCOCC2)cc1,-,-,-,-,-,?
COc1ccc(OC)c(CNS(=O)(=O)c2ccc3[nH]c4c(c3c2)CCCCC4)c1,.,?,.,.,.,21µM
CCOC(=O)C1=CN(C(=O)OC(C)(C)C)C(CN2C(=O)COCC2=O)C1 (configuration not stated),.,.,?,-,.,.
O=C(CCC(=O)OCC(=O)c1ccc(-c2ccccc2)cc1)Nc1cccc2cccnc12,-,-,3.98µM,1.58µM,-,-
COc1ccccc1CNCC(O)(c1ccc(Cl)cc1)c1ccc(Cl)cc1,14.6µM,-,?,?,?,?
C/C(=N\Nc1ccc([N+](=O)[O-])cc1)c1ccc(N)cc1,-,-,-,-,?,?
Cc1nnc(C)n1/N=C/c1ccccc1,-,-,-,-,-,-
CC(C)CCNC(=O)c1ccc2nc(Cc3ccccc3)oc2c1,.,-,.,.,.,-
COc1ccccc1-c1nnc(SCC(=O)Nc2ccc(Cl)cc2Cl)o1,-,-,-,-,-,-
CCc1cccc(NC(=O)c2sc3nc[nH]c(=O)c3c2C)c1,.,-,.,.,.,-
CCC(=O)NCc1cc(-c2nn(C)c(=O)c3ccccc23)ccc1C,-,-,-,-,-,?
COc1cc(/C=N/Nc2nc(=O)[nH]nc2C)ccc1O,15µM,-,-,11µM,?,-
O=C(N/N=C/c1ccc(N2CCOCC2)s1)c1ccccc1Cl,-,-,?,7.9µM,-,-
COC(=O)C(C(=O)OC)C1O[C@@]23COCCC2(C)C3c2ccccc21 (some centres not stated),.,.,-[10 µM],-[10 µM],.,.
NC(C(=O)O)C(O)c1ccc(O)c(O)c1 (configuration not stated),-,.,-,-[10 µM],-,.
O=C(CC(=O)NCc1ccc(Cl)cc1)NCc1ccc(Cl)cc1,-,-,-,-,-,-
O=c1c2sc3ccccc3c2n(Cc2ccccc2F)c(=O)n1Cc1ccccc1,.,-,.,.,.,-
O=C(O)c1cc(-c2c[nH]c3ccccc23)nc2cc3ccccc3cc12,.,.,-,5.01µM,.,.
CCN(CC)S(=O)(=O)c1ccc2c(c1)c(=O)c(C(=O)N1CCN(c3cccc(C)c3)C(C)C1)cn2C (configuration not stated),.,-,.,.,.,-
COCCNC(=O)CN(CCc1ccccc1)S(=O)(=O)c1ccc(OC)cc1,-,-,-,-,-,18µM
SMILES,SW480 rerep,KB-3-1 cytotox,VP16 counter,RORg inh,MCF10A rerep,KB-V1 MDR tox
O=C(CNC(=O)C1CCCCC1)OCC(=O)c1ccc(-c2ccccc2)cc1,.,-,.,.,.,-
O=C(NCc1ccco1)c1cc(-c2ccncc2)nc2ccccc12,-,-,-,-,-,-
Cc1cc(C(=O)NCCC2=CCCCC2)c(C)o1,?,-,?,10µM,?,-
CCC[n+]1c(/C=C/c2c(OC)cc(OC)cc2OC)ccc2ccccc21,.,1.3µM,.,.,.,-
Cc1nn(-c2nc3ccccc3n2Cc2ccccc2)c2c1C(=O)CC(C)(C)C2,-,?,-,-,-,20.6µM
CC(C)C(=O)NC(=S)N1CCc2ccccc21,?,-,?,8.9µM,-,-
